A selection: hits, their analogues and other compounds. The true share with any hit is near 4.7%.
D1 agonist: Allosteric Agonists of the Human D1 Dopamine Receptor: qHTS. activation, % at 2 µM. D(1A) dopamine receptor (Homo sapiens), P21728. hit rate 1% among 360,000. HEK293 T-REx D1 cells, calcium flux, agonist mode. AID 504660, 2011
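Tetracycline-induced HEK293 TREx D1 cells, force-coupled to calcium signalling, were dye-loaded with a no-wash calcium kit. Compound was pin-added after a 10 s baseline. Fluorescence was read kinetically at 1 cycle/s for 180 s, with calcium rises flagged as agonism.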
TRHR PAM: qHTS for Small Molecule Agonists and Allosteric Enhancers of Human TRH Receptor: Primary Screen for Enhancers; hit rate 0.66% among 360,000; TRHR cells, fluo-8 calcium fluorescence, EC20 TRH enhancement; enhancement, % at 2 µM; in the data active = enhancement above about 30%
Target sequence (P34981 whole entry, looked up): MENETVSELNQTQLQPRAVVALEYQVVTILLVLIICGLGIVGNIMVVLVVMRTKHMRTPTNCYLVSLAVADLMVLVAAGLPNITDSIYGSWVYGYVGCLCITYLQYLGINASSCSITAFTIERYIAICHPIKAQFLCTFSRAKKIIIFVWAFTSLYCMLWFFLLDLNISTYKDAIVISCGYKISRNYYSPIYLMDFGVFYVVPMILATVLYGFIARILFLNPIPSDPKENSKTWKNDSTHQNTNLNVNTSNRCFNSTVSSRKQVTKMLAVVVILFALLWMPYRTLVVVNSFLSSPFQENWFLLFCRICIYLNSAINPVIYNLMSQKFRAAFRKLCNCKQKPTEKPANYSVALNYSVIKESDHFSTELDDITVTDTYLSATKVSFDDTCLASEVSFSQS
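Enhancer read-out: after compound pinning and an initial kinetic agonist-mode read, an EC20 of TRH (10 nM final) was injected and fluo-8 calcium signal (Ex 480/Em 530) followed at 1 s/cycle for 100 cycles in TRHR-expressing cells.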
TRHR agonist: qHTS for Small Molecule Agonists and Allosteric Enhancers of Human TRH Receptor: Primary Screen for Agonists | Thyrotropin-releasing hormone receptor (Homo sapiens), P34981 | TRHR cells, calcium flux fluo-8, FDSS agonist mode | activation, % at 2 µM | hit rate 0.18% among 360,000
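In this calcium-flux screen, cells bearing human TRHR are dye-loaded with fluo-8, baselined for 10 cycles, then exposed to library compounds; positive kinetic calcium responses during the agonist phase mark hits, with TRH as control.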
D1 PAM: Potentiators of Human D1 Dopamine Receptor: qHTS. D(1A) dopamine receptor (Homo sapiens), P21728. hit rate 0.036% among 360,000. potentiation, % at 10 µM. HEK293 TREx D1 cells, calcium flux, dopamine EC20 potentiation; in the data active = potentiation above about 30%
D1 antag: Antagonist of Human D 1 Dopamine Receptor: qHTS | HEK293 TREx D1 cells, calcium flux, dopamine EC80; stronger effect = lower value | activity change, negative = inhibition, % at 10 µM | D(1A) dopamine receptor (Homo sapiens), P21728 | hit rate 3.2% among 360,000; in the data active = activity change below about -30%
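After overnight tetracycline induction at 30 C, force-coupled D1 HEK293 cells took up a no-wash calcium dye at room temperature. Compounds were added and monitored 180 s, and the response to EC80 dopamine was then recorded.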
Hits are given with their value; 0 = inactive; - = not tested or not shown. Cut-off read from the data, not from the text of the source, unless noted: active = activation above about 30%; inactive = the rest.

SMILES | D1 agonist | TRHR PAM | TRHR agonist | D1 PAM | D1 antag
COC(=O)c1cn(-c2ccccc2)nc1-c1ccccc1 | 0 | 0 | 0 | 0 | 0
O=c1c(S(=O)(=O)c2ccccc2)cn(Cc2ccccc2)c2cc(N3CCCC3)c(F)cc12 | 0 | 0 | 0 | 0 | 0
O=C(C1CCC(Cn2c(=O)c3sccc3n(Cc3ccc(F)cc3)c2=O)CC1)N1CCOCC1 (configuration not stated) | 0 | 0 | 0 | 0 | 0
CCc1ccccc1NC(=O)C(=O)c1cc(C)n(-c2ccccc2F)c1C | 0 | 0 | 0 | 0 | 0
Cc1cc(NC(=O)C(C)SCC(=O)N(Cc2ccccc2)c2ccccc2)no1 (configuration not stated) | 0 | 0 | 0 | 0 | 0
Cc1[nH]c2ccccc2c1C(=O)CN1C(=O)C(=O)N(CCC2=CCCCC2)C1=O | 0 | 0 | 0 | 0 | -32
COC(=O)c1scc(-c2ccc(C)cc2)c1S(=O)(=O)Nc1ccc(OC(F)(F)F)cc1 | 0 | 0 | 0 | 0 | -31.5
COc1cccc2sc(N(CCCN(C)C)C(=O)c3ccc(S(=O)(=O)N4CCCc5ccccc54)cc3)nc12 | 39 | 0 | 0 | 0 | 0
COc1cc2c(=O)c(C(=O)c3ccc(C)c(C)c3)cn(Cc3ccccc3F)c2cc1OC | 0 | 0 | 0 | 0 | 0
Cn1nc(C(F)(F)F)c(-c2ccc(Br)cc2)c1NC(=O)Nc1ccc(F)cc1F | 0 | 0 | 0 | 0 | -34.1
CC(=O)c1c(C)[nH]c(C(=O)N2CCc3ccccc3C2)c1C | 0 | 0 | 0 | 0 | 0
CCOC(=O)N1CCN(S(=O)(=O)c2ccc(OC)c(Cl)c2)CC1 | 0 | 0 | 0 | 0 | -31
COC(=O)/C=C/S(=O)(=O)c1ccc(NC(C)=O)cc1 | 0 | 33.1 | 0 | 0 | 0
CCn1nc(C)c2c(-c3ccccc3)cc(=O)n(C(C)C(=O)NCCC(C)C)c21 (configuration not stated) | 0 | 0 | 0 | 0 | 0
CCCN1C(=O)c2ccccc2CC1(C)C(=O)NC1CCCCC1 (configuration not stated) | 0 | 0 | 0 | 0 | 0
CC(CN(C)C)CN1c2ccccc2CCc2ccccc21 (configuration not stated) | 0 | 0 | 0 | 0 | -81
Cc1cc(C)c(NC(=O)CSc2n[nH]c(-c3ccccc3Cl)n2)c(C)c1 | 0 | 0 | 0 | 0 | 0
Cc1cccc(NC(=O)CCN2CCCC(C)C2)c1 (configuration not stated) | 0 | 0 | 0 | 0 | -72.0
CCc1ccc(NC(=O)Cn2c(=O)n(CCCC(=O)NCCc3ccc(OC)c(OC)c3)c(=O)c3ccccc32)cc1 | 0 | 0 | 0 | 0 | 0
CCc1ccc(NC(=O)CN2C(=O)CC(C)S(=O)(=O)c3ccccc32)cc1 (configuration not stated) | 0 | 0 | 0 | 0 | -32.1
COc1ccccc1OS(=O)(=O)c1ccc(NC(C)=O)cc1 | 0 | 0 | 0 | 0 | 0
CCSc1nc2ccccc2c(OCc2cc(C(=O)OC)ccc2OC)c1C(=O)OC | 39.8 | 0 | 0 | 0 | -62.1
Cc1nn2c3c(cnc2c1-c1ccc(F)cc1)C(=O)CC(c1ccccc1)C3 (configuration not stated) | 0 | 0 | 0 | 0 | 0
CC(=O)Oc1ccc(C(=O)Cc2ccc3ccccc3n2)c(O)c1C | 32 | 0 | 0 | 0 | 0
COc1cc(SC)ccc1C(=O)OCC(=O)NCC(C)C | 0 | 0 | 0 | 0 | 0
SMILES | D1 agonist | TRHR PAM | TRHR agonist | D1 PAM | D1 antag
COc1ccc(NC(=O)CN(C)C(=O)CCCNC(=O)c2ccc(Cl)cc2)cc1 | 0 | 0 | 0 | 0 | 0
COc1ccc(C(=O)C[n+]2ccc3c(c2)nc(-c2cc(OC)c(OC)cc2OC)n3C)cc1 | 0 | 0 | 0 | 0 | -30.9
CNS(=O)(=O)c1cn(CC(=O)N2CCN(c3ccc(Cl)cc3)CC2)cc1S(=O)(=O)NC | 0 | 0 | 0 | 0 | 0
Cc1ccc2cc(C#N)c(SCC(=O)NCC3CCCO3)nc2c1 (configuration not stated) | 0 | 0 | 0 | 0 | 0
CSc1cccc(NC(=O)Nc2ccc(Cl)cc2)c1 | 0 | 0 | 0 | 0 | -33
Nc1ccc2nc(-c3ccccc3)[nH]c2c1 | 0 | 0 | 0 | 0 | 0
Cc1cccc2c1-c1sc(C(=O)N(C)c3cccc(C(F)(F)F)c3)cc1CO2 | 0 | 0 | 0 | 0 | 0
Cc1ccc(CN2CCN(C(=O)c3ccco3)CC2)cc1 | 0 | 0 | 0 | 0 | -30.4
O=C1CC(c2ccccc2)Cc2[nH]c(=O)c(-c3nc(-c4ccc(F)cc4)cs3)cc21 (configuration not stated) | 0 | 0 | 0 | 0 | 0
CSc1sc(-c2nnc(SCC(=O)Nc3ccccc3)n2C)c2c1C=CCC2 | 0 | 0 | 0 | 0 | -36
O=C(Nc1ccc(OCc2cc(=O)n3c4c(sc3n2)CCCC4)cc1)c1ccccc1 | 0 | 0 | 0 | 0 | 0
Cc1oc(-c2cccc(Cl)c2)nc1CN1CCCC(C(=O)N2CCN(c3ccc(F)cc3)CC2)C1 (configuration not stated) | 35 | 0 | 0 | 0 | -64
NC1=NC(=Nc2ccc(S(=O)(=O)N3CCOCC3)cc2)c2ccccc21 | 0 | 0 | 0 | 0 | -33
Cc1ccc(NC(=O)C2CCN(C(=O)c3ccco3)CC2)cc1 | 0 | 0 | 0 | 0 | 0
Cc1cccc(Oc2ncnc3oc(-c4ccccc4)cc23)c1C | 0 | 0 | 0 | 0 | -81
Cc1ccc(NC(=O)C(=O)NCC2OCCc3ccccc32)cc1 (configuration not stated) | 0 | 33 | 0 | 0 | 0
CCOc1cccc(-c2c(C(=O)N/N=C/c3ccncc3)nnn2-c2nonc2N)c1 | 0 | 0 | 0 | 0 | 0
CCN(C(=O)C1CCN(S(=O)(=O)c2ccc3c(c2)oc(=O)n3C)CC1)c1cccc(C)c1 | 0 | 0 | 0 | - | -39.1
CCc1ccc(NC(=O)CCn2c(-c3ccc(OC)cc3)cc(C(C)=O)c2C)cc1 | 0 | 0 | 0 | 0 | 0
CC(=O)c1cccc(CN2CCCC(C(=O)c3ccc4c(c3)OCO4)C2)c1 (configuration not stated) | 0 | 0 | 0 | 0 | 0
O=C(Nc1ccc(F)c(Cl)c1)Nc1csc2ccccc12 | 0 | 0 | 0 | 0 | -33
Cc1ccccc1NC(=S)NC1CC2CCC(C1)N2Cc1ccco1 (configuration not stated) | 0 | 0 | 0 | 0 | 0
N#CC1=C(N)OC2=C(CC/C2=C\c2ccccc2Cl)C1c1ccccc1Cl (configuration not stated) | 35.3 | 0 | 0 | 0 | 0
COc1ccccc1-c1noc2ncnc(Nc3cccc(C)c3C)c12 | 0 | 0 | 0 | 0 | -32
